# PubChem BioAssay
# A number with no mark means an inactive call. Activity calls are given as the source filed them. Cut-off read from the data, not from the text of the source, unless noted: active = inhibition above about 44%; inactive = the rest.
# Tests used:
# [1] = StAR promoter reporter inhibitors, counter-screen for LRH-1 inverse agonist project, cell-based, luminescence, high throughput (AID 651611; in the data active = inhibition above about 28%); details: StAR promoter luciferase reporter counterscreen, at 3.6 µM, hits give high values
# [2] = target: Nuclear receptor subfamily 5 group A member 2 (Homo sapiens) (UniProt O00482); test: NR5A2 activity suppression in reporter cells – cell-based, luminescence, confirmation (AID 651613; in the data active = inhibition above about 42%;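 note: HEK293T cells co-transfected with LRH-1 and StAR promoter luciferase reporter; 0% = vehicle wells and 100% = parental cells lacking receptor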); details: cell-based LRH-1 luciferase reporter, inverse agonism; at 3.6 µM; hits give high values
# [3] = target: Steroidogenic factor 1 (Homo sapiens) (UniProt Q13285); test: inverse agonism at SF1 nuclear receptor – cell-based, luminescence, high throughput, counter-screen for LRH-1 inverse agonist project (AID 651614); details: cell-based SF1 luciferase reporter, at 3.6 µM, hits give high values;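 note: cells cotransfected with StAR promoter reporter and SF1 expression vector; 0% = vehicle on cells with receptor and 100% = vehicle on cells lacking receptor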
# [4] = compounds suppressing VP16-driven luciferase signal – cell-based, luminescence, high throughput, counter-screen for LRH-1 inverse agonist project (AID 651615; in the data active = inhibition above about 33%); details: Gal4-VP16 luciferase reporter cells, at 3.6 µM, hits give high values
# Chain of Steroidogenic factor 1 (Homo sapiens) (Q13285 whole entry, looked up, the tested form may be a part): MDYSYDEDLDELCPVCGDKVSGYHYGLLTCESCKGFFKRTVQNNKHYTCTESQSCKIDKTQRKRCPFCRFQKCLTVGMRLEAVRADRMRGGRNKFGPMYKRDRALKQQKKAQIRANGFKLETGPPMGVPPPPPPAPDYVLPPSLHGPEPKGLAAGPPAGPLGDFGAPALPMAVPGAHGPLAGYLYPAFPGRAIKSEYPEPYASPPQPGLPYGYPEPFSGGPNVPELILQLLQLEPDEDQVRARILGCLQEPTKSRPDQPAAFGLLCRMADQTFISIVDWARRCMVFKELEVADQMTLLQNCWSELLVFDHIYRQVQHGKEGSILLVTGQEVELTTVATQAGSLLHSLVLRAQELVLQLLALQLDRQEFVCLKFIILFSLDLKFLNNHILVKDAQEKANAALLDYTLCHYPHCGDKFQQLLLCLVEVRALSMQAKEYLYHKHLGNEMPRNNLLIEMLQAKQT
# Chain of Nuclear receptor subfamily 5 group A member 2 (Homo sapiens) (O00482 whole entry, looked up): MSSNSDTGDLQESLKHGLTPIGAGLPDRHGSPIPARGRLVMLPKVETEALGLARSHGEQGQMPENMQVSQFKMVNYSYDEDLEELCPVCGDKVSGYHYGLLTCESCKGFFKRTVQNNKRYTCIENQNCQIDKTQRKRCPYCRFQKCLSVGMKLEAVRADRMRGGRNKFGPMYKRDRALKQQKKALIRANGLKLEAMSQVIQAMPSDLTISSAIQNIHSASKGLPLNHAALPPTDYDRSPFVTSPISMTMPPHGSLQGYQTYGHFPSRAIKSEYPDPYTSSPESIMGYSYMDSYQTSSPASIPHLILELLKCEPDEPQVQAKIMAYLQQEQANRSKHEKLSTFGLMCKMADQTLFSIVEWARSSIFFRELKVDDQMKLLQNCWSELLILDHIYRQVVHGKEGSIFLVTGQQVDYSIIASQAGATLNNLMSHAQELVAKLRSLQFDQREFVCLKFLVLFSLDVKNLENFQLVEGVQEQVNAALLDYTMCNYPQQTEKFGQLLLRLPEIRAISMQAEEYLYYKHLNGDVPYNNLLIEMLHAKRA
SMILES,inhibition [1],inhibition [2],inhibition [3],inhibition [4]
O=C(Nc1cccc(S(=O)(=O)N2CCCCC2)c1)c1ccc([N+](=O)[O-])o1,33.8% (active),67.3% (active),69.2% (active),-4.21%
Cc1cc(/C=N/n2cnnc2)c(C)n1-c1ccc(OCc2ccc(Cl)cc2)cc1,-11%,27.8%,48.3% (active),31.2% (active)
COC(=O)c1ccc(NC(=O)CSC2=NCCN2)cc1,-0.27%,54.5% (active),43.8% (active),4.09%
COc1cc(CNc2ccc(CNc3ncn[nH]3)cc2)ccc1OCC(=O)NC(C)(C)C,-5.1%,14.1%,-3.26%,15.7%
O=C(CC1C(=O)NCCN1C(=S)Nc1ccccc1)Nc1ccc2c(c1)OCCO2 (stereo not given),10.3%,53.8% (active),63.2% (active),-25.2%
O=C(c1cccc(Cl)c1)N1CCCC(c2ccc(Cl)cc2)=N1,2.78%,49.8% (active),57.3% (active),3.04%
CN1CCN(c2ccc(S(=O)(=O)N3CCCCC3)cc2NC(=O)COc2ccc([N+](=O)[O-])cc2)CC1,2.36%,59.6% (active),53.1% (active),4.16%
CC(=O)N1c2ccc(S(=O)(=O)N3CCC(C(=O)Nc4cccc(C)n4)CC3)cc2CC1C (stereo not given),18%,57.1% (active),54.1% (active),51.9% (active)
COc1ccc(OCCNC(=O)C2(C)CCN2Cc2ccc(SC)cc2)cc1 (stereo not given),1.32%,46% (active),45.9% (active),2.76%
Cn1cnnc1SCC(=O)Nc1ccc(N2CCOCC2)cc1,7.69%,59.5% (active),34.5%,-9.61%
COc1ccc(CCNC(=O)COC(=O)c2cccn2C)cc1,19%,42.9% (active),46.3% (active),-13.7%
Cc1cccc(NC(=O)CSc2nnc([C@@H]3CCCN3C(=O)OC(C)(C)C)o2)c1C,33.4% (active),66.2% (active),73.5% (active),-39.9%
CCCCCOc1ccc(Br)cc1CSC(=N)N,41.5% (active),99.7% (active),66.2% (active),84% (active)
O=C1c2ccccc2-n2c1nc1ccccc1c2=O,41.1% (active),66.7% (active),57.8% (active),51% (active)
NC(=S)N/N=C/c1ccc(-c2ccc([N+](=O)[O-])cc2)o1,-7.04%,52.5% (active),44.5% (active),13.5%
COc1ccc(CCNC(=O)COC(=O)C23CC4CC(CC(Br)(C4)C2)C3)cc1,4.42%,53.8% (active),53.9% (active),4.71%
O=C(Nc1cc(C(F)(F)F)ccc1-n1cncn1)c1ccc([N+](=O)[O-])o1,22.2%,57.7% (active),49.1% (active),-15.7%
Cc1ccc(C)c(NC(=O)CSc2nnc(CCNC(=O)OC(C)(C)C)o2)c1,20.9%,59.2% (active),59.8% (active),-2.78%
Cc1ccnc2nc(C(=O)OCC(=O)Nc3ccc([N+](=O)[O-])cc3Br)nn12,9.71%,38.9%,32.1%,-0.95%
CSc1ccc(CNc2cccc3ccccc23)cc1,3.79%,35.3%,24.7%,-39.8%
CCOc1ccc2c(c1)sc(N)[n+]2Cc1cc(C)cc2cccnc12,30.7% (active),56.2% (active),32.1%,39.5% (active)
CCc1cc(=O)oc2c(C)c(OCC(=O)NCCCN3CCCC3=O)ccc12,8.43%,52.1% (active),48.4% (active),-11.3%
O=C(Nc1ccc(N2CCN(C(=O)c3cccs3)CC2)cc1)c1ccc([N+](=O)[O-])o1,43.4% (active),67.3% (active),70.4% (active),7.47%
Cn1nc(C(C)(C)C)cc1C(=O)NCc1ccc2c(c1)OCO2,14.8%,59.8% (active),58.3% (active),50.6% (active)
Cc1cc2nc(C3CCCCC3)c(Cc3ccsc3)n2c(C)c1Br,4.75%,36.2%,37.7%,22.4%

SMILES,inhibition [1],inhibition [2],inhibition [3],inhibition [4]
COc1cc(NCCCCCCN)c2ncccc2c1OC,22.3%,49% (active),43.6% (active),-3%
Oc1cccc(Nc2nc(-c3ccccc3Cl)nc3ccccc23)c1,9.52%,54.2% (active),48.3% (active),-9.51%
CC(NC(=O)CCl)c1ccccc1Br (stereo not given),23.9%,60.2% (active),57.4% (active),-27.4%
CC1OC(CC(=O)O)CC2=C1C(=O)c1c(O)cccc1C2=O (stereo not given),95.4% (active),111% (active),98.2% (active),95.8% (active)
Cc1nnc(SCC(=O)Nc2ccc(Br)cc2)n(N)c1=O,6.5%,44.3% (active),32.1%,-5.1%
CCC(NC(=O)CCl)c1ccc(C)cc1 (stereo not given),29.5% (active),67.3% (active),53.9% (active),-27.2%
O=C(CSc1nc2[nH]ncc2c(=O)n1-c1ccccc1)c1ccc2c(c1)OCCO2,0.39%,38.2%,32.6%,-16.1%
CCOc1ccc(CCNC(=O)COC(=O)c2cc(S(=O)(=O)N3CCOCC3)ccc2F)cc1OCC,5.25%,53.2% (active),57.1% (active),-4.44%
O=C(Sc1cccc2cccnc12)c1ccccc1Br,86.8% (active),92.1% (active),85.5% (active),88% (active)
COc1cc2c(cc1OC)CN(C(=O)c1cc(=O)c3ccccc3o1)CC2,46.3% (active),30.2%,40.7%,16%
CCn1c(SCC(=O)Nc2ccc(Cl)cc2)nnc1C1CC1,14%,50.6% (active),50% (active),6.77%
Cc1ccc(C)c(NC(=O)CSc2nc3c(oc4ccccc43)c(=O)n2-c2ccccc2)c1,10.6%,50.3% (active),46.7% (active),-9.48%
CCc1ccccc1NC(=O)CSc1nnc([C@@H](NC(=O)OC(C)(C)C)C(C)CC)o1 (stereo not given in full),-3.97%,39.5%,30.1%,4.95%
CS(=O)(=O)N1CCN(c2ccccc2NC(=O)c2ccc([N+](=O)[O-])o2)CC1,11.6%,57.4% (active),55.3% (active),-20.1%
CC(=O)N1CCN(c2ccc(NC(=O)c3ccc([N+](=O)[O-])o3)cc2Cl)CC1,22.9%,60% (active),65.1% (active),-26.3%
CCOC(=O)N1CCc2cc(OC)c(OC)c3c2c1cc1cc(OC)c(OC)cc13,60.1% (active),70.3% (active),67.3% (active),-28.7%
c1cnn(-c2nc(N3CCOCC3)nc(N3CCOCC3)n2)c1,29.5% (active),63.6% (active),48.2% (active),20.2%
COc1cc(C(=O)Nc2ccccc2N2CCN(S(C)(=O)=O)CC2)cc(OC)c1OC,9.79%,44.5% (active),34%,-2.73%
CCc1nc(SCC(=O)N2CCc3cc(OC)c(OC)cc3C2)c(C#N)cc1C,3.35%,47.4% (active),45.4% (active),1.24%
Cc1cc(NC(=O)c2ccc([N+](=O)[O-])o2)ccc1NC(=O)c1ccco1,1.92%,50.6% (active),55.5% (active),-13.8%
O=[N+]([O-])c1cnccc1Nc1ccc(F)cc1,13.2%,66.8% (active),55.2% (active),9.14%
O=C(COC(=O)c1ccc(Br)o1)Nc1ccc2c(c1)OCCO2,22%,59.4% (active),63.1% (active),1.94%
CO/N=C\C(=N\Nc1ccc(OC)cc1)C(=O)c1ccccc1,-11.7%,49.5% (active),36.8%,5.9%
Cc1cc(OCC(=O)Nc2ccc(OCc3ccccc3)cc2)nc(C(C)C)n1,-0.66%,48% (active),32.4%,15.2%
O=C(NCc1ccco1)c1ccc([N+](=O)[O-])o1,7.6%,60.5% (active),59.6% (active),-13.8%
